# Rows were chosen to be rich in hits. Some 20% of all compounds tested hit in one or more screens of this group.
# Pf growth 48h: inhibits P. falciparum growth in the first generation, 48 h. P. falciparum luciferase growth in erythrocytes, 48 h. Potency, µM (top dose mostly 28.7 µM), inactives show top-dose activity change, negative = inhibition, usual class: inhibitors. hit rate 5.9% among 310,000. AID 504832; also: potency is read from the fitted curve at half-maximal effect; % is scaled to controls: 0 for no effect and ±100 for the full control effect
#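 Cell-based growth assay: transgenic P. falciparum expressing firefly luciferase, cultured in red cells within RPMI 1640 containing 0.5% w/v Albumax, 24 mM bicarbonate and gentamycin. A drop in luciferase activity indicates inhibition.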
# Cycloheximide cs: counter-screen hit for Shiga toxin inhibitors, cycloheximide | cell reporter, cycloheximide protein synthesis inhibition counterscreen | max response, % | hit rate 12% among 300,000 | AID 2314; in the data active = max response mostly above about 13%, no sharp cut-off; inactive = mostly below about 14%; also: read at 38.3 µM for the half of the compounds with a filed dose; 0% is about no effect
# HCMV antiviral: inhibitors of human cytomegalovirus; HFF cells, HCMV-luciferase reporter, 72 h; stronger effect = lower value; activity change, negative = inhibition, % at 57.5 µM; hit rate 4.5% among 410,000; in the data active = activity change below about -60%; inconclusive = no clear call, values can overlap the other calls; inactive = above about -39%; also: % is scaled to controls: 0 for no effect and ±100 for the full control effect
#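 Two-dose cell screen: HFF monolayers treated with compounds and infected with luciferase-expressing HCMV at 1 PFU/cell, 72 h at 37C, then lysed for luciferase measurement.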
# Pf growth 96h: inhibits malaria parasite growth, 96 h. hit rate 6.9% among 320,000. Potency, µM (titrated, usually from 28.7 µM), for inactives: at the top dose activity change, negative = inhibition, usual class: inhibitors. AID 504834. P. falciparum luciferase reporter growth, 96 h; also: potency is read from the fitted curve at half-maximal effect; % is scaled to controls: 0 for no effect and ±100 for the full control effect
#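 Infected RBCs, 2% Hct / 0.05% parasitemia final; luciferase-reporter P. falciparum; cpd 96 h, 37 C, 5% CO2; luciferase detection reagent; luminescence.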
# Shiga inhibitor: Shiga toxin inhibition; Vero cells, Shiga toxin protein synthesis inhibition reporter; inhibition, % at 38.7 µM; hit rate 9.2% among 290,000; AID 2315; in the data active = inhibition mostly above about 28%, no sharp cut-off; inactive = mostly below about 43%; also: 0% is about no effect
# Starred values were filed as active, the others as inactive; ? = inconclusive; · = no result given; + = active, no number; [ ] = remark or other dose. Unless noted, calls follow the shape of the dose curve; as a rule, active = well fitted inhibition curve with a large enough effect; inconclusive = small, poorly fitted or top-dose-only effect, or another doubt; inactive = no such curve, though single readings can be large or run the other way.
SMILES,Pf growth 48h,Cycloheximide cs,HCMV antiviral,Pf growth 96h,Shiga inhibitor
COc1ccc(NC(=O)CCC2CCCC2)cc1OC,-17%,19*,43,22%,67*
COc1ccc(N(CC(=O)NC2CCCCC2)C(=O)CNC(=O)c2cccs2)cc1OC,-10%,-3,7,27%,-5
COc1cc(/C=N/OCC(=O)NC23CC4CC(CC(C4)C2)C3)ccc1OCc1ccccc1,?,36*,0,9.3µM*,101*
CCOC(=O)C1(CCOc2ccccc2)CCN(Cc2ccc(OC)cc2)CC1,·,·,-32,·,·
CCOC(=O)CSc1nc(C2CC2)cc(-c2ccc(Cl)cc2)c1C#N,10µM*,-5,-8,-27%,14
COc1ccc2nc(N=Nc3ccc(O)c4ccccc34)sc2c1,?,1,-76*,24%,1
O=C(NCc1ccco1)c1ccc(-c2csnn2)cc1,?,8,-8,20%,24
Cn1c2cc(B(O)O)sc2c2cnn(Cc3c(F)cccc3Cl)c(=O)c21,13µM*,·,·,10µM*,·
O=C(NC(=S)Nc1ccc(O)cc1)C1CCCC1,94%,·,12,71%,·
CC(NC(=O)c1ccco1)C(=O)N1CC=C(c2ccccc2)CC1 (centres undefined),·,·,-36,·,·
Cc1ccc(CNC(=O)C2CCCN2S(=O)(=O)c2ccc(Cl)cc2)cc1 (centres undefined),4%,-2,23,-29%,·
COc1ccc(OC)c(C2NC(=O)NC(C)=C2C(=O)Nc2ccc(F)cc2)c1 (centres undefined),·,·,0,·,·
O=C(COC(=O)c1ccco1)Nc1nc2ccccc2s1,24%,21*,15,-2%,32
O=[N+]([O-])c1cccc(NC(=S)N2CCc3ccccc3C2)c1,2%,59*,?,17%,79*
O=C(c1nn(Cc2ccccc2)c(=O)c2ccccc12)N1CCN(C/C=C/c2ccccc2)CC1,12µM*,-4,23,7.4µM*,18
CCOc1ccc2ccccc2c1CNCCc1ccc(S(N)(=O)=O)cc1,12µM*,-2,-29,?,24
O=C(CCSCCC(=O)NN=Cc1cccc(Cl)c1)NN=Cc1cccc(Cl)c1,·,·,-20,·,·
Oc1ccccc1C1C=C(c2ccc3c(c2)OCO3)NC(c2ccc(F)c(Br)c2)N1 (centres undefined),·,36*,·,·,100*
COC(=O)c1cc2c(=O)c3ccccc3oc2nc1/C=C/N(C)C,17%,19*,24,61%,57
Oc1ccc(/C=N/Nc2ccc(C(F)(F)F)cn2)c(O)c1,?,52*,-94*,-12%,56*
CCn1nnnc1SCC(=O)Nc1nnc(C(C)C)s1,23%,11,-3,-22%,18
COc1ccccc1OCCSc1nc2ccccc2n1CC(O)CO (centres undefined),-4%,13*,-10,281%,25
NS(=O)(=O)c1ccc(CCNc2nc(CN3CCCCC3)nc3sc4c(c23)CCC4)cc1,12µM*,-7,-11,6.6µM*,-3
Cc1ccc(/C=N/Nc2cc(C)nc(NCc3ccccc3)n2)cc1,0.59µM*,19*,-12,1µM*,29
CCOc1ccc(Br)cc1S(=O)(=O)NC1=NCCCCC1,·,·,-64*,·,·
SMILES,Pf growth 48h,Cycloheximide cs,HCMV antiviral,Pf growth 96h,Shiga inhibitor
O=C(CCCN1C(=O)c2ccccc2C1=O)NCCN1C(=O)S/C(=C\c2cccs2)C1=O,22%,-1,?,?,14
COc1ccc2c(c1)C(=O)CCC2c1ccccc1 (centres undefined),-9%,1,24,5.2µM*,-7
COc1ccc2c(c1)Cc1sc(NC(=O)c3ccco3)nc1-2,110%,74*,85,?,62*
CCOc1ccc(CNC(=O)c2ccc(-c3nc(CSc4ccc(C)cc4)c(C)o3)cc2)cc1,·,·,-6,·,·
CCc1noc(-c2ccc(NCc3ccccc3)c([N+](=O)[O-])c2)n1,·,·,45,·,·
COc1ccc(NC(=O)CN(C)S(=O)(=O)c2ccc3c(c2)CCCN3C(C)=O)cc1Cl,·,·,-22,·,·
CCOC(=O)c1ccc(NC2c3ccccc3C(=O)N2c2cccnc2)cc1 (centres undefined),3%,-4,1,?,-2
O=C(Nc1ccc(S(=O)(=O)Nc2ncccn2)cc1)c1ccccc1,0%,-4,-1,1.2µM*,17
CC1CC(C)CN(S(=O)(=O)c2ccc(NC(=S)NC(=O)c3ccccc3)cc2)C1 (centres undefined),10%,8,-24,17%,7
COc1ccccc1-c1noc(CCCC(=O)Nc2ccc(C(N)=O)cc2)n1,16%,1,63,-12%,15
Cc1cc(C)nc(SCC(=O)N/N=C/c2ccc3c(c2)OCO3)n1,27%,39*,19,-5%,60*
CCOCCCNC(=O)C1CCN(c2cc(C)nc3c(-c4ccc(OC)c(OC)c4)c(C)nn23)CC1,4.1µM*,-1,-6,-4%,-11
O=[N+]([O-])c1ccc2nc(-c3ccc(Cl)cc3)[nH]c2c1,?,92*,-62*,-104%,+
Cn1nc(-c2ccccc2)c(CO)c1Oc1cccc(C(F)(F)F)c1,?,6,-4,?,17
O=C(/C=C\c1cccs1)N1CCN(Cc2ccc3c(c2)OCO3)CC1,-19%,7,-17,56%,5
Oc1ccc(Br)cc1C1C=C(c2ccc3c(c2)OCO3)NC(c2ccc(F)c(Br)c2)N1 (centres undefined),·,54*,·,·,93*
CCCc1cc(=O)[nH]c(Nc2cc(Cl)ccc2OC)n1,·,·,3,·,·
Cc1occc1C(=O)N/N=C/c1ccc(Cl)c([N+](=O)[O-])c1,7%,37*,-63*,-7%,56*
COc1ccc(-c2cc3nc(C4CCN(C(=O)OC(C)(C)C)CC4)c(C(=O)Nc4cc(Cl)cc(Cl)c4)cn3n2)cc1,·,·,3,·,·
COc1ccc(S(=O)(=O)NCC(=O)N(CC(=O)NCC2CCCO2)Cc2ccc(F)cc2)cc1 (centres undefined),-4%,5,0,-2%,-4
O=C(Nc1ccc(N2CCOCC2)nc1)c1ccc(F)cc1,55%,41*,-17,40%,48*
O=C(CN1CCC(n2nnc3cc(F)ccc32)CC1)NCCc1ccccc1,?,10,73,?,18
O=C(Nc1ccc(S(=O)(=O)N2CCCCC2)cc1)C1CC(=O)N(Cc2ccccc2)C1 (centres undefined),13µM*,·,-39,?,·
CCCC(=O)Nc1c(-c2cccc(C)c2)c(=O)c2ccccc2n1C,15%,-6,37,10%,-5
O=C(Nc1cc(Cl)ccc1O)c1cc(-c2ccco2)on1,?,40*,27,3%,80*
O=C(Nc1ccc(N2CCCCCC2)cc1)c1cccc(S(=O)(=O)N2CCOCC2)c1,13µM*,·,-74*,10µM*,·
O=C(NC1CCCC1)C(c1ccncc1)N(C(=O)c1csnn1)c1ccc(F)c(Cl)c1 (centres undefined),?,3,9,11%,-14
CN(C)C(=O)Oc1ccc(OCc2nc3ccccc3[nH]2)cc1,104%,24*,32,120%,35*
O=C1CCCc2[nH]c(-c3ccccc3)nc21,51%,37*,4,?,59*

# Source: PubChem
